Data taken from PubChem BioAssay (NCI).
About 83,000 compounds went through this panel and 20% of them were active in at least one assay; those are over-represented in the sample as a whole.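 Negative percent growth values reflect cell death: -40 means 40% of the cells present at the start died, and -100 means all died.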 Calls of active or inactive are those of the source. Rule for the calls: active = growth percent below 10; inactive = the rest.

Tests used:
Assay in all cases: NCI-60 one-dose screen, 48 h (100 = growth as untreated, 0 = no growth, -100 = all killed)
Settings in all cases: 10 µM unless noted
[1] = system: HCT-15 colon
[2] = system: HT29 colon
[3] = system: SNB-75 CNS
[4] = system: SNB-19 CNS
[5] = system: U251 CNS
[6] = system: PC-3 prostate
[7] = system: SK-MEL-5 melanoma
[8] = system: UACC-62 melanoma
[9] = system: LOX IMVI melanoma
[10] = system: SK-MEL-28 melanoma
[11] = system: SK-MEL-2 melanoma
[12] = system: EKVX NSCLC
[13] = system: SN12C renal
[14] = system: UO-31 renal
[15] = system: TK-10 renal
[16] = system: ACHN renal
[17] = system: CAKI-1 renal
[18] = system: CCRF-CEM leukemia
[19] = system: MOLT-4 leukemia

Measured: growth

CCOc1cc(CNc2ccc(N3CCOCC3)c(C(=O)O)c2)ccc1OC
inactive: [1] 96.4% | [2] 98.1% | [3] 108% | [4] 94.6% | [5] 103% | [6] 98.9% | [7] 99.8% | [8] 90.3% | [9] 99.5% | [10] 100% | [11] 98.7% | [12] 96.9% | [13] 94.2% | [14] 98.1% | [15] 94.7% | [16] 108% | [17] 102% | [18] 106% | [19] 104%

CC1(c2ccccc2)NC(=O)N(CC(=O)Nc2cccc(I)c2)C1=O (centres undefined)
inactive: [1] 92.9% | [2] 95.9% | [3] 66.8% | [4] 84.7% | [5] 88.7% | [6] 67.9% | [7] 31.1% | [8] 74% | [9] 93.8% | [10] 93% | [11] 77.5% | [12] 106% | [13] 96.9% | [14] 69.8% | [15] 96.1% | [16] 91.4% | [17] 72.9% | [18] 88.5% | [19] 85.3%

O=C(Nc1ccc2cc3ccc(NC(=O)NC4CCCCC4)cc3nc2c1)NC1CCCCC1
inactive: [1] 111% | [2] 82.7% | [3] 58.6% | [4] 78.9% | [5] 56.2% | [6] 83.7% | [7] 107% | [8] 87.8% | [9] 63% | [10] 79% | [11] 97.3% | [12] 95.1% | [13] 88.2% | [14] 89.1% | [15] 100% | [16] 100% | [17] 93.3% | [18] 25.1%
active: [19] 9.49%

O=C1c2ccccc2-c2c1c1c(NCCCO)nc3ccccc3c1n2Cc1ccccc1
active: [2] 5.61% | [3] -1.82% | [5] 7.89% | [7] -82.6% | [9] 2.25% | [10] -3.55% | [14] -40.9% | [15] -20.2%
inactive: [1] 66% | [4] 16.7% | [6] 33.8% | [8] 17.5% | [11] 48.5% | [12] 17.8% | [13] 18.6% | [16] 50.1% | [17] 33.9% | [18] 36% | [19] 16.9%

Clc1ccc2c(c1)c(-c1ccccc1)nc1nncn12
inactive: [1] 108% | [2] 104% | [3] 98.3% | [4] 109% | [5] 105% | [6] 111% | [7] 105% | [8] 113% | [9] 102% | [10] 121% | [11] 102% | [12] 109% | [13] 104% | [14] 90.8% | [15] 114% | [16] 117% | [17] 105% | [18] 101% | [19] 96.7%

CCCCCCc1nc2nc(Cl)c(Cl)nc2[nH]1
inactive: [1] 57.2% | [2] 77.3% | [3] 53.2% | [4] 65.6% | [5] 49% | [6] 47.9% | [7] 16.2% | [8] 38.4% | [9] 53.7% | [10] 65.1% | [11] 63.4% | [12] 52.6% | [13] 60.8% | [14] 52.6% | [15] 76.9% | [16] 67.4% | [17] 39.1% | [18] 47.8% | [19] 49%

COc1ccc(CC(C)=C(c2ccc(OCCN(C)C)cc2)c2ccc(OCCN(C)C)cc2)cc1
inactive: [1] 62.8% | [2] 39% | [3] 81.6% | [4] 80.1% | [5] 55.3% | [6] 70.8% | [7] 84.2% | [8] 39.1% | [9] 71.5% | [10] 71.5% | [11] 108% | [12] 88.5% | [13] 75.2% | [14] 60.6% | [15] 99.6% | [16] 98% | [17] 84% | [18] 17.1% | [19] 64.6%

COc1cc2oc(-c3cccc(C(=O)Nc4ccc(Cl)cc4)c3)cc(=O)c2c(OC)c1OC
active: [2] 4.57% | [7] -60.1% | [8] -9.87% | [9] 2.16% | [10] -9.19% | [17] 8.22%
inactive: [1] 17% | [3] 70.6% | [4] 52.7% | [5] 37.4% | [6] 27.1% | [11] 31.4% | [12] 48.2% | [13] 33.2% | [14] 23.2% | [15] 38.6% | [16] 33.2% | [18] 28.5% | [19] 36.1%

CCOC(=O)c1ccc(Nc2ccnc(SCC(=O)c3ccc(C#N)cc3)n2)cc1
inactive: [1] 75.8% | [2] 76.2% | [3] 102% | [4] 89.9% | [5] 84.8% | [6] 39.6% | [7] 37.5% | [8] 39.3% | [9] 80.3% | [10] 80.8% | [11] 71.1% | [12] 73.4% | [13] 73.8% | [14] 48% | [15] 90.4% | [16] 80% | [17] 57.1% | [18] 17.5% | [19] 16.3%

C#CC(=O)Nc1cccc2c1cc(C)n2-c1nc2c(c(NCc3ccccc3)n1)CCCC2
active: [1] -74.4% | [2] -58.2% | [3] -25.6% | [4] -71.9% | [5] -91.9% | [6] -56.5% | [7] -96.1% | [8] -73.7% | [9] -65.8% | [10] -58.4% | [11] -74.5% | [12] -39.3% | [13] -66.2% | [14] -76% | [15] -98.1% | [16] -73.6% | [17] -43.2% | [18] -26.5% | [19] -33.4%

CC(O)(CO)c1ccccc1 (centres undefined)
inactive: [1] 97.8% | [2] 102% | [3] 92.5% | [4] 98.3% | [5] 101% | [6] 91.7% | [7] 102% | [8] 96% | [9] 102% | [10] 102% | [11] 106% | [12] 96.3% | [13] 98.8% | [14] 91% | [15] 110% | [16] 95.2% | [17] 104% | [18] 113% | [19] 110%

Cc1ccccc1CNc1ccc(N2CCOCC2)cc1
inactive: [1] 101% | [2] 105% | [3] 92.7% | [4] 101% | [5] 100% | [6] 99.6% | [7] 99.5% | [8] 94.8% | [9] 102% | [10] 99.8% | [11] 102% | [12] 104% | [13] 96.3% | [14] 107% | [15] 95.3% | [16] 108% | [17] 99.1% | [18] 112% | [19] 101%

COc1ccc(C2=C(c3ccccc3)c3ccc(OC(C)=O)cc3OC2(C)C)cc1
active: [19] 4.69%
inactive: [1] 80.4% | [2] 105% | [3] 118% | [4] 111% | [5] 95.7% | [6] 72.4% | [7] 93.1% | [8] 83.5% | [9] 71.4% | [10] 100% | [11] 94.9% | [12] 82.3% | [13] 93% | [14] 90.6% | [15] 116% | [16] 76.3% | [17] 67.8% | [18] 50.3%

CC1(C)CC[C@]2(C(=O)NCC#CCN3CCOCC3)CC[C@]3(C)C(=CC[C@@H]4[C@@]5(C)Cc6c([nH]c7ccccc67)C(C)(C)[C@@H]5CC[C@]43C)[C@@H]2C1
inactive: [1] 93.5% | [2] 83.5% | [3] 98.2% | [4] 93.1% | [5] 87.9% | [6] 58.6% | [7] 88.8% | [8] 49.3% | [9] 94.6% | [10] 67.7% | [11] 94.6% | [12] 96.8% | [13] 94.4% | [14] 81.6% | [15] 95.7% | [16] 73.1% | [17] 81.9% | [18] 83.1% | [19] 72.3%

Nc1c(Cl)cc([N+](=O)[O-])cc1Br
inactive: [1] 103% | [2] 103% | [3] 108% | [4] 116% | [5] 101% | [6] 96.1% | [7] 98.9% | [8] 102% | [9] 104% | [10] 110% | [11] 121% | [12] 89.1% | [13] 97% | [14] 90% | [15] 115% | [16] 112% | [17] 85.4% | [18] 104% | [19] 105%

CCCC/C(=N\N=C(N)N)c1ccc(F)cc1
inactive: [1] 23.4% | [4] 41.6% | [5] 32.1% | [6] 26.3% | [8] 45.3% | [9] 26.5% | [10] 54% | [12] 44.5% | [13] 37.5% | [14] 45.3% | [15] 50.7% | [16] 43.6% | [17] 29.5% | [18] 26.3% | [19] 32.4%
active: [2] 1.87% | [3] -1.82% | [7] 2.87% | [11] 1.07%
